Over roughly 33,000 sequences, “E-score (-0.5 to 0.5)” has its median near -0.01; the highest 2% begin near 0.26. For the sample, the highest values were picked, then their nearest neighbours and some sequences at random.
Target: Ste12 (UniProt P13574)
Experiment: PBM E-score (8-mer binding enrichment) (E-score (-0.5 to 0.5)); higher = stronger / more preferred TF binding
Settings: protein concentration: 200 nM; construct: GST-DNA-binding domain
Procedure: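 Universal 'all 10-mer' protein binding microarrays (Agilent AMADID 015681) probed with GST-tagged S. cerevisiae TFs (full-length or DBD) made by in vitro transcription/translation (PURExpress), about 100-200 nM. Bound TF was detected with fluorescent anti-GST. Each ungapped 8-mer (which stands for itself and its reverse complement) is scored by the PBM enrichment score (E-score), a modified Wilcoxon-Mann-Whitney statistic from -0.5 to +0.5, computed with the Universal PBM Analysis Suite. Scale: above 0.35 generally sequence-specific binding.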

Sequence of UniProt P13574 (P13574 whole entry): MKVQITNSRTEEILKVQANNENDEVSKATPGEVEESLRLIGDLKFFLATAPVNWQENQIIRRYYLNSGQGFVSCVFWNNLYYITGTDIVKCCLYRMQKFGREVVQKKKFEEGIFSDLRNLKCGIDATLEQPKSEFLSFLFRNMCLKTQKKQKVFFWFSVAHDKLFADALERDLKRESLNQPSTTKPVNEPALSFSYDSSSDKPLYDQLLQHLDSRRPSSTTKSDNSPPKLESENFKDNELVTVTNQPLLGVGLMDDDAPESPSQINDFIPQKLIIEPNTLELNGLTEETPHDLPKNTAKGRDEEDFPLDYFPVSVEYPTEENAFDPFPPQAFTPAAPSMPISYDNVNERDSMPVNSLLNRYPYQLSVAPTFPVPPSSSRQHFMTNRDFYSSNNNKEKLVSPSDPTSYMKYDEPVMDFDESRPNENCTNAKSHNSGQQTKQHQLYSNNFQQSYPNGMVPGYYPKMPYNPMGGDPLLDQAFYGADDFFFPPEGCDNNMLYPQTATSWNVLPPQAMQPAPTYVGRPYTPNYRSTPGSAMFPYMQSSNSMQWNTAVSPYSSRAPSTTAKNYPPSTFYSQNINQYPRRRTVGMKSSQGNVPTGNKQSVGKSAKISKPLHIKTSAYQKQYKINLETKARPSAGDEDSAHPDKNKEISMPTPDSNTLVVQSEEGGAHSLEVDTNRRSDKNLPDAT

| Sequence | PBM E-score |
| --- | --- |
| AAAGTCCC | -0.0967 |
| CCGCAGGA | -0.0635 |
| ATCCCTTG | -0.0717 |
| AGCCATGC | -0.0768 |
| AAATCCGG | 0.0201 |
| TCACAAAA | 0.271 |
| TAAGCCAA | 0.00854 |
| ATTTGAAA | 0.366 |
| ATTTATTA | 0.292 |
| CAATATAA | 0.316 |
| ACTAAAAT | 0.27 |
| GAAACCAC | 0.164 |
| ATCGTCGG | 0.00187 |
| GGGATAAA | 0.271 |
| GTATCGTA | 0.0508 |
| AGTCTGCA | -0.122 |
| GATCTGCC | 0.0158 |
| AAACGTTA | 0.0762 |
| GGAGGACA | -0.106 |
| CGGTCGAA | 0.00203 |
| AAAATGCA | 0.00439 |
| CCAAAATA | 0.21 |
| CCGTTGCA | 0.0898 |
| ATTGCTGC | -0.00539 |
| CCCAAAGA | 0.18 |
| CAGTAAGG | -0.0592 |

| Sequence | PBM E-score |
| --- | --- |
| ACAGCTCG | -0.157 |
| TTATCAAA | 0.274 |
| AGCGCAAG | -0.0674 |
| AACTTATG | 0.0251 |
| CTTAAAAG | -0.0909 |
| AAAATTTG | 0.0212 |
| TGATGCAA | 0.137 |
| GTTTAAAA | 0.3 |
| AGAACTCA | 0.117 |
| AAAAATAA | 0.229 |
| TCAAACCA | 0.278 |
| CTAATATA | 0.0456 |
| ACATCTTG | -0.151 |
| ATGCACAG | -0.111 |
| CCCGAACA | 0.128 |
| AGACGCGG | 0.0721 |
| TATTGAAA | 0.304 |
| CTCAAGGA | -0.181 |
| GGAAAACC | 0.0776 |
| CCGTTGCC | -0.253 |
| TACCGAAA | 0.0921 |
| GGAATCCC | 0.0198 |
| AAATGAAG | 0.257 |
| AAACAACG | 0.0956 |
| GTTTGAGA | 0.311 |
| CAAACCCG | 0.0369 |

| Sequence | PBM E-score |
| --- | --- |
| CGCGCGCC | 0.157 |
| TAAAAGCA | 0.172 |
| GTCTCCAA | 0.0569 |
| AAAACATT | 0.28 |
| CCGCCTTA | 0.0555 |
| ACATGCAT | 0.0142 |
| AGCAGTGA | -0.0211 |
| AAATTTTA | 0.132 |
| CCTTGTGC | -0.0236 |
| GCGGGGAA | 0.261 |
| AGTTAAAT | 0.163 |
| GGTTCAAA | 0.195 |
| CGCGTACC | -0.113 |
| TAAAAAGA | 0.248 |
| TCACGGAA | 0.135 |
| CCCCTAGG | -0.254 |
| GCGGTTTA | 0.13 |
| CGGCCCCG | 0.0097 |
| CCCGGCCG | -0.239 |
| CCTTTTTA | 0.051 |
| AAACAAAA | 0.225 |
| GAGTTTGC | 0.0562 |
| AAACGTTT | 0.283 |
| AATTAAGT | 0.118 |
| TGATTACA | -0.00637 |
| AGAAACAA | 0.26 |

| Sequence | PBM E-score |
| --- | --- |
| CGTTGAAA | 0.185 |
| GGAGTAGA | -0.0759 |
| ACTGCGAT | -0.072 |
| AACTTTAA | 0.279 |
| GGCCACCA | 0.0635 |
| AAGTCACC | -0.0787 |
| GGTTGAAC | -0.0192 |
| ACCTGCTC | -0.0508 |
| ACAACTGG | -0.0989 |
| CGCCCCAG | 0.0509 |
| ATAAAACA | 0.368 |
| CGAATACA | 0.0383 |
| CGAAGAAA | 0.195 |
| ATGATACC | 0.0159 |
| AACATAGA | 0.287 |
| AGAACAAG | 0.0467 |
| GACTTGCC | -0.305 |
| CGCTCAAC | -0.108 |
| GATCGATA | 0.0823 |
| ACCAACAT | 0.125 |
| ACCAGACG | -0.174 |
| CGCCCCTA | 0.214 |
| CTACCACC | -0.102 |
| GTCCAAAA | 0.123 |
| CTCGCACC | -0.103 |
| CCAAACAA | 0.125 |

| Sequence | PBM E-score |
| --- | --- |
| TAGCTGGA | -0.0515 |
| GACCATGC | -0.139 |
| CTGAGAAC | 0.0658 |
| AAATGAAA | 0.426 |
| AAACATTA | 0.207 |
| GATGAACA | 0.00898 |
| TAACCCGA | -0.0489 |
| ACATATTA | 0.193 |
| AACCCAGA | -0.108 |
| ATATTATA | 0.18 |
| AAGTAGTG | -0.075 |
| CGTTTTGA | 0.275 |
| CTTTAAAG | -0.0155 |
| CAGTTTCA | 0.374 |
| ACAATTAA | 0.292 |
| ACAAAGAT | 0.0339 |
| AAGAAAAC | 0.275 |
| AGACCACG | -0.255 |
| GAGGTTAA | 0.0122 |
| AAACGCGG | 0.264 |
| GCTTTAAA | 0.155 |
| GCGTTCTA | -0.0704 |
| ATTGTTTC | 0.356 |
| TCAGTGCA | 0.0371 |
| GTCCAAAC | 0.0248 |
| AACACGAC | -0.104 |

| Sequence | PBM E-score |
| --- | --- |
| CATTAAAG | 0.034 |
| ATTTTTAG | 0.175 |
| CGTCGCCC | -0.121 |
| TCATTACA | 0.18 |
| GGTTTTGA | 0.111 |
| GGGGCGTA | 0.282 |
| CGCGATGC | -0.182 |
| AAATGATC | -0.0582 |
| TTCTCAAA | 0.291 |
| ATATCAAA | 0.3 |
| GTCGAAGA | -0.0112 |
| AGTTTCTA | 0.16 |
| CAAGAAAA | 0.24 |
| AAGCTGGA | -0.0676 |
| CCAACCGA | 0.0461 |
| GTTTTTGA | 0.236 |
| ACGTGAAT | 0.0319 |
| ATCAAACC | 0.217 |
| CCAATCTC | 0.0596 |
| ACGCTCGG | -0.0861 |
| ATCTCAAG | 0.0665 |
| GTAACAAA | 0.312 |
| CCGAATAG | -0.0705 |
| ATATATAC | 0.271 |
| AAAAAGCC | 0.229 |
| AAAACGGC | 0.225 |

| Sequence | PBM E-score |
| --- | --- |
| ACACATAA | 0.19 |
| ATAATTTA | 0.357 |
| AGATGAAG | 0.102 |
| CTCTAAAA | 0.0605 |
| AAAATTTA | 0.085 |
| CCTGAAAC | 0.487 |
| AACTCGTA | 0.143 |
| ACGTTTTG | 0.222 |
| ATGGCCGC | -0.0598 |
| GTATTAAA | 0.166 |
| GCAAAGCC | -0.185 |
| AATTAAAT | 0.156 |
| AGAAAACG | 0.0569 |
| CAGACTTC | -0.0901 |
| CAATATGA | 0.0995 |
| CAGGGCCC | -0.148 |
| AGCCCCCA | -0.118 |
| AATTGCAT | 0.0393 |
| ATTTCACG | 0.122 |
| CGAAACAC | 0.348 |
| AGTGAAAC | 0.394 |
| AGAAATTG | 0.209 |
